Source: ChEMBL document CHEMBL3988442, “University of Dundee, Small-Polar-MMV Screening Library” (2021)
In all, about 48,000 compounds went through this assay and about 13,000 (27%) showed an effect of 50% or more. The list shows a part of the results.

What follows are molecules tested on Wolbachia pipientis (assay: Anti-Wolbachia Cell-Based Screen). Conditions: 5 µM.
Assay type: functional
Design: scale not given: in the data most compounds retested in dose-response had high values

First: CCOC(=O)N1CCN(c2nc(CCN)nc3sc(C)c(C)c23)CC1
Second: CC(CC#N)N1CCN(C(=O)OC(C)(C)C)CC1 (configuration not stated)
The “Percent Effect” value of the first is higher: -2.539% for the first, -8.127% for the second.

First: Cn1ncc(N2CCC(CNC3CC(c4ccccc4)C3)CC2)cc1=O (configuration not stated)
Second: COc1ccc(CNC2CCN(c3ccccc3)C2)cc1O (configuration not stated)
The “Percent Effect” value of the first is lower: 0.2132% for the first, 14.8% for the second.

First: COC(=O)N1CCN(C(=O)c2ccc(C)c(N3CCNC3=O)c2)CC1
Second: CCN1CC2(CC1=O)CN(C(=O)c1ccco1)CCN(C(=O)N(C)C)C2 (configuration not stated)
The “Percent Effect” value of the first is lower: -15.45% for the first, -10.83% for the second.

Compared with CCOCCN1CCN(CCOC)CC1C (configuration not stated), COc1cc(N2C[C@H]3CN(CCN4CCCC4)C(=O)[C@H]3C2)ncn1 is lower in “Percent Effect” value: -2.366% for the first, -15.15% for the second.

Going from CC(C)CN1CCC2(CCN(CC3CC3)CC2)C1=O.O=C(O)C(F)(F)F to CCN1Cc2ccccc2CC2(CCN(CC(=O)O)CC2)C1=O.O=C(O)C(F)(F)F, the “Percent Effect” value rises from 3.548% to 108.1%.

Going from CCN1Cc2ccccc2CC2(CCN(C)CC2)C1=O to CCN1Cc2ccccc2CC2(CCN(C(=O)N(C)C)CC2)C1=O, the “Percent Effect” value rises from 106.4% to 108.4%.

Going from CN1C(=O)CC2(CCN(S(=O)(=O)C3CC3)CC2)c2ccccc21 to CCN1Cc2ccccc2CC2(CCN(CC3CCC3)CC2)C1=O, the “Percent Effect” value rises from 18.32% to 112.5%.

First: Cc1ccc2c(c1)C1(CC2)CCN(CC(=O)O)CC1.O=C(O)C(F)(F)F
Second: O=C(O)CN1CCC2(CCc3ccccc32)CC1
The “Percent Effect” value of the first is higher: -2.152% for the first, -5.092% for the second.

Going from Cn1cccc1C(=O)N1CCC2(CCCN(CC3CCC3)C2=O)C1 (configuration not stated) to O=C1N(CCc2ccccc2)CCCC12CCN(C(CO)CO)C2 (configuration not stated), the “Percent Effect” value falls from 0% to -2.358%.

First: CCN1CCC2(CN(C(C)=O)CC23CCN(C(=O)N(C)C)CC3)C1=O (configuration not stated)
Second: CN(C)S(=O)(=O)N1CCN(C(=O)OC(C)(C)C)CC12CCCCC2
The “Percent Effect” value of the first is lower: -7.709% for the first, 120.5% for the second.

Going from Cn1nc2c(cc1=O)CN(CC1CCCCO1)CC2 (configuration not stated) to Cc1cnn(CC2CCCCN2Cc2cc(C)on2)c1 (configuration not stated), the “Percent Effect” value rises from 1.26% to 27.16%.

First: CCC1CCCCN1Cc1ncc(C(C)(C)C)o1 (configuration not stated)
Second: CC(C)(C)c1cnc(CN2CCC[C@H]2CO)o1
The “Percent Effect” value of the first is higher: 88.88% for the first, -3.159% for the second.

First: CC(C)(C)c1cnc(CN2CCCC2Cn2cccn2)o1 (configuration not stated)
Second: Cc1cnn(CC2CCCCN2Cc2ncc(C(C)(C)C)o2)c1 (configuration not stated)
The “Percent Effect” value of the first is lower: 3.93% for the first, 103.7% for the second.

Going from CCC1CCCCN1Cc1ncc(-c2ccc(OC)cc2)o1 (configuration not stated) to CCOc1ccc(NC(=O)c2cnc(N3CCCC3)nc2C)cc1, the “Percent Effect” value rises from -15.61% to 17.2%.

First: NC(=O)c1ccc(N2CCN(Cc3c(Cl)cncc3Cl)CC2)nc1
Second: Cn1cc(CCCN2CCN(Cc3cccc(O)c3)CC2)cn1
The “Percent Effect” value of the first is lower: -3.438% for the first, 5.998% for the second.

First: O=C(NS(=O)(=O)c1cccc(C(F)(F)F)c1)c1cnsn1
Second: CCCc1nc(C)c(C(=O)NS(=O)(=O)c2cccnc2)s1
The “Percent Effect” value of the first is higher: 1.908% for the first, -11.93% for the second.

First: Oc1cccc(CN2CCN(C3CCc4ccccc4C3)CC2)c1 (configuration not stated)
Second: COc1ccc(CN2CCN(C3CCc4ccccc4C3)CC2)cc1O (configuration not stated)
The “Percent Effect” value of the first is higher: 111.6% for the first, 105.5% for the second.

First: CC(CN1CCOCC1)NC1CCN(Cc2cccc(O)c2)CC1 (configuration not stated)
Second: COc1cc(O)ccc1CN1CCN(C2CCc3ccccc3C2)CC1 (configuration not stated)
The “Percent Effect” value of the first is lower: -2.88% for the first, 95.73% for the second.

First: COc1ccc(CN2CCCC(Nc3cccc(F)c3)C2)cc1O (configuration not stated)
Second: COc1ccc(N(C(=O)Cc2ccc(C)nc2)C(C)C)cc1F
The “Percent Effect” value of the first is lower: -4.671% for the first, -2.597% for the second.

Going from Cc1ccnn1CC(=O)N1CCN(C2CCc3ccccc3C2)CC1 (configuration not stated) to Cc1cc(NC(=O)c2ccc(N3CCOCC3)cc2)[nH]n1, the “Percent Effect” value falls from -4.494% to -12.35%.

Going from COc1ccc(CN2CCC(O)CC2)c(OC)c1 to COc1ccc(C2CCN(S(=O)(=O)CCCC#N)CC2)cc1, the “Percent Effect” value rises from -14.46% to -10.18%.

Going from O=C(CNc1cc(Br)ccc1Br)NC1CCS(=O)(=O)C1 (configuration not stated) to CC(C)c1cc(NC(=O)c2ccc(NC3CC3)nc2)[nH]n1, the “Percent Effect” value rises from -18.44% to -1.016%.

Going from CCN1CCCC(CN2CCn3nc(CNC(=O)N(C)C)cc3C2)C1 (configuration not stated) to CCn1nc(C)c(CCn2ccnc2-c2cc3n(n2)CCNC3)c1C, the “Percent Effect” value falls from 11.32% to 7.532%.

Going from CC(C)(C)OC(=O)N1CCC(NC2CC2)CC1 to CC(CO)N1CCN(C(=O)OC(C)(C)C)CC1 (configuration not stated), the “Percent Effect” value rises from -10.91% to -0.0103%.

Going from CC(C)(C)OC(=O)N1CCN(S(C)(=O)=O)C2(CCCCC2)C1 to CC(C)(C)OC(=O)N1CCN(S(=O)(=O)CCCC#N)C2(CCCCC2)C1, the “Percent Effect” value falls from 138.8% to 111.4%.

Going from CS(=O)(=O)N1CCCC12CCCN(C(=O)c1ccncc1)C2 (configuration not stated) to CS(=O)(=O)N1CCCC12CCCN(C(=O)c1ccnnc1)C2 (configuration not stated), the “Percent Effect” value rises from -13.2% to 0.7841%.

Going from O=C(NC1CC1)N1CC[C@H]2[C@H]1CCN2c1nncs1.O=C(O)C(F)(F)F to Cc1ncsc1CN1C[C@@H]2COC[C@]2(C(=O)NC(C)C)C1.O=C(O)C(F)(F)F, the “Percent Effect” value falls from 6.883% to -19.77%.

First: CCN(Cc1ccc2c(c1)OCCO2)C(=O)NC(C)Cn1ccnc1 (configuration not stated)
Second: CC(C)c1cc(NC(=O)c2ccncc2)[nH]n1
The “Percent Effect” value of the first is lower: 1.976% for the first, 102.9% for the second.

Compared with CCOc1ccc(NC(=O)c2cc3c([nH]c2=O)CCC3)cc1, CCOC(=O)c1ccc(NC(=O)c2cc3c([nH]c2=O)CCCC3)cc1 is lower in “Percent Effect” value: 108.3% for the first, -8.889% for the second.

First: CCCc1nc(C)c(C(=O)NCc2ccc(C)n2C)s1
Second: CCCc1nc(C)c(C(=O)Nc2cccc(C)n2)s1
The “Percent Effect” value of the first is lower: 17.26% for the first, 125.8% for the second.

First: Cc1cccc(NC(=O)c2sc(C)nc2C)n1
Second: Cc1nc(C)c(C(=O)Nc2cc(N3CCC(C)CC3)ncn2)s1
The “Percent Effect” value of the first is higher: 165.1% for the first, 1.923% for the second.

First: Cc1nc(C)c(C(=O)NCCNC(=O)Cc2cccc(F)c2)s1
Second: Cc1ccc(CC(=O)NCC(O)c2ccc(Cl)cc2Cl)cn1 (configuration not stated)
The “Percent Effect” value of the first is higher: -2.44% for the first, -14.52% for the second.

Compared with COCC(O)CN(C)C(=O)c1cccc(-c2csc(C)n2)c1 (configuration not stated), Cc1ccc(C(=O)Nc2cc(C(C)C)n[nH]2)cn1 is higher in “Percent Effect” value: -1.754% for the first, -1.048% for the second.

Going from CC(C)c1cc(NC(=O)c2ccc([S+]([O-])C(C)C)cc2)[nH]n1 (configuration not stated) to CC(C)c1cc(NC(=O)c2ccc(C(=O)NC(C)(C)C)cc2)[nH]n1, the “Percent Effect” value falls from 112.1% to -2.024%.

First: Cc1ccc(CC(=O)Nc2cc(C(C)C)n[nH]2)cn1
Second: CC(C)c1cc(NC(=O)c2cccnc2)[nH]n1
The “Percent Effect” value of the first is higher: 129.4% for the first, 108.7% for the second.

Compared with Cc1nn(C(C)C)c(C)c1NC(=O)c1ccncc1, Cc1cc(NC(=O)c2ccc(N3CCOCC3)c(C)c2)[nH]n1 is lower in “Percent Effect” value: 7.79% for the first, 7.693% for the second.
